{"source": "paper PMC8384837", "about": "“Expanding the binding specificity for RNA recognition by a PUF domain”", "assay_in_all_cases": "yeast three-hybrid, YBZ-1, SC-Leu-His + 0.5 mM 3-AT, 4 days", "details_in_all_cases": "tags: N-Gal4 AD-HA kept; label: inside an RPR1-promoter hybrid RNA with tandem MS2 sites; ssRNA", "key": {"PUM1 PUF domain R3-EFT": {"target": "PUM1 PUF domain R3-EFT (Homo sapiens, UniProt Q14671 828-1176, C935E;R936F;Q939T)", "in_short": "(§1)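 Pumilio-1 PUF domain libraries, randomized at the three base-contacting residues of each repeat, were co-expressed with matching RNA elements from a centromeric plasmid in strain YBZ-1, which carries a LexA–MS2 coat fusion and a HIS3 reporter. Transformants grew for four days on SC-Leu (input) or on SC-Leu-His + 0.5 mM 3-AT (selection), and the repeat regions were PCR-amplified and Illumina-sequenced. The interaction score is the log change in variant frequency from input to selection. That logarithm is base 2, with a pseudocount of 1 where a variant was absent.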"}, "PUM1 PUF domain R1-RLM": {"target": "PUM1 PUF domain R1-RLM (Homo sapiens, UniProt Q14671 828-1176, S863R;R864L;Q867M)", "in_short": "as §1"}, "PUM1 PUF domain R1-RRA": {"target": "PUM1 PUF domain R1-RRA (Homo sapiens, UniProt Q14671 828-1176, S863R;Q867A)", "in_short": "as §1"}, "PUM1 PUF domain R5-RMG": {"target": "PUM1 PUF domain R5-RMG (Homo sapiens, UniProt Q14671 828-1176, C1007R;R1008M;Q1011G)", "in_short": "as §1"}, "PUM1 PUF domain R4-ANS": {"target": "PUM1 PUF domain R4-ANS (Homo sapiens, UniProt Q14671 828-1176, N971A;H972N;Q975S)", "in_short": "as §1"}, "PUM1 PUF domain R4-CNA": {"target": "PUM1 PUF domain R4-CNA (Homo sapiens, UniProt Q14671 828-1176, N971C;H972N;Q975A)", "in_short": "as §1"}, "PUM1 PUF domain R4-GCC": {"target": "PUM1 PUF domain R4-GCC (Homo sapiens, UniProt Q14671 828-1176, N971G;H972C;Q975C)", "in_short": "as §1"}, "PUM1 PUF domain R8-HWV": {"target": "PUM1 PUF domain R8-HWV (Homo sapiens, UniProt Q14671 828-1176, N1122H;Y1123W;Q1126V)", "in_short": "as §1"}, "PUM1 PUF domain R4-EPS": {"target": "PUM1 PUF domain R4-EPS (Homo sapiens, UniProt Q14671 828-1176, N971E;H972P;Q975S)", "in_short": "as §1"}, "PUM1 PUF domain R4-GHF": {"target": "PUM1 PUF domain R4-GHF (Homo sapiens, UniProt Q14671 828-1176, N971G;Q975F)", "in_short": "as §1"}}, "data": [{"sequence": "GGCUAGAACUAGUGGAUCCCCCGGCGCCCGGCGGCUCGAGCCCGGGUAAGUGUAAUUAGUCUGCAUGCCGCCGGGCGCCAUGCCUGCAGGUCGACUCUAGAAAACAUG", "values": [{"measurement": "binding signal", "setting": "PUM1 PUF domain R3-EFT", "result": "2.45 log2 enrichment (interaction score)"}]}, {"sequence": "GGCUAGAACUAGUGGAUCCCCCGGCGCCCGGCGGCUCGAGCCCGGGUAAGUGUAAAUGGUCUGCAUGCCGCCGGGCGCCAUGCCUGCAGGUCGACUCUAGAAAACAUG", "values": [{"measurement": "binding signal", "setting": "PUM1 PUF domain R1-RLM", "result": "1.69 log2 enrichment (interaction score)"}]}, {"sequence": "GGCUAGAACUAGUGGAUCCCCCGGCGCCCGGCGGCUCGAGCCCGGGUAAGUGUAAAUUGUCUGCAUGCCGCCGGGCGCCAUGCCUGCAGGUCGACUCUAGAAAACAUG", "values": [{"measurement": "binding signal", "setting": "PUM1 PUF domain R1-RRA", "result": "1.49 log2 enrichment (interaction score)"}, {"measurement": "binding signal", "setting": "PUM1 PUF domain R1-RLM", "result": "3.95 log2 enrichment (interaction score)"}]}, {"sequence": "GGCUAGAACUAGUGGAUCCCCCGGCGCCCGGCGGCUCGAGCCCGGGUAAGUGUAAGUAGUCUGCAUGCCGCCGGGCGCCAUGCCUGCAGGUCGACUCUAGAAAACAUG", "values": [{"measurement": "binding signal", "setting": "PUM1 PUF domain R3-EFT", "result": "3.92 log2 enrichment (interaction score)"}]}, {"sequence": "GGCUAGAACUAGUGGAUCCCCCGGCGCCCGGCGGCUCGAGCCCGGGUAAGUGUCAAUAGUCUGCAUGCCGCCGGGCGCCAUGCCUGCAGGUCGACUCUAGAAAACAUG", "values": [{"measurement": "binding signal", "setting": "PUM1 PUF domain R5-RMG", "result": "2.42 log2 enrichment (interaction score)"}]}, {"sequence": "GGCUAGAACUAGUGGAUCCCCCGGCGCCCGGCGGCUCGAGCCCGGGUAAGUGUAUAUAGUCUGCAUGCCGCCGGGCGCCAUGCCUGCAGGUCGACUCUAGAAAACAUG", "values": [{"measurement": "binding signal", "setting": "PUM1 PUF domain R4-ANS", "result": "2.51 log2 enrichment (interaction score)"}, {"measurement": "binding signal", "setting": "PUM1 PUF domain R4-CNA", "result": "1.78 log2 enrichment (interaction score)"}, {"measurement": "binding signal", "setting": "PUM1 PUF domain R4-GCC", "result": "3.64 log2 enrichment (interaction score)"}]}, {"sequence": "GGCUAGAACUAGUGGAUCCCCCGGCGCCCGGCGGCUCGAGCCCGGGUAAGUGUACAUAGUCUGCAUGCCGCCGGGCGCCAUGCCUGCAGGUCGACUCUAGAAAACAUG", "values": [{"measurement": "binding signal", "setting": "PUM1 PUF domain R4-ANS", "result": "2.23 log2 enrichment (interaction score)"}, {"measurement": "binding signal", "setting": "PUM1 PUF domain R4-CNA", "result": "2.26 log2 enrichment (interaction score)"}, {"measurement": "binding signal", "setting": "PUM1 PUF domain R4-GCC", "result": "1.75 log2 enrichment (interaction score)"}]}, {"sequence": "GGCUAGAACUAGUGGAUCCCCCGGCGCCCGGCGGCUCGAGCCCGGGUAAGCGUAAAUAGUCUGCAUGCCGCCGGGCGCCAUGCCUGCAGGUCGACUCUAGAAAACAUG", "values": [{"measurement": "binding signal", "setting": "PUM1 PUF domain R8-HWV", "result": "4.26 log2 enrichment (interaction score)"}]}, {"sequence": "GGCUAGAACUAGUGGAUCCCCCGGCGCCCGGCGGCUCGAGCCCGGGUAAGUGUAAAUAGUCUGCAUGCCGCCGGGCGCCAUGCCUGCAGGUCGACUCUAGAAAACAUG", "values": [{"measurement": "binding signal", "setting": "PUM1 PUF domain R4-EPS", "result": "3.28 log2 enrichment (interaction score)"}, {"measurement": "binding signal", "setting": "PUM1 PUF domain R3-EFT", "result": "4.71 log2 enrichment (interaction score)"}, {"measurement": "binding signal", "setting": "PUM1 PUF domain R4-GHF", "result": "4.42 log2 enrichment (interaction score)"}, {"measurement": "binding signal", "setting": "PUM1 PUF domain R4-ANS", "result": "2.16 log2 enrichment (interaction score)"}, {"measurement": "binding signal", "setting": "PUM1 PUF domain R4-GCC", "result": "1.5 log2 enrichment (interaction score)"}, {"measurement": "binding signal", "setting": "PUM1 PUF domain R8-HWV", "result": "3.05 log2 enrichment (interaction score)"}]}, {"sequence": "GGCUAGAACUAGUGGAUCCCCCGGCGCCCGGCGGCUCGAGCCCGGGUAAGUGUAAAUCGUCUGCAUGCCGCCGGGCGCCAUGCCUGCAGGUCGACUCUAGAAAACAUG", "values": [{"measurement": "binding signal", "setting": "PUM1 PUF domain R1-RRA", "result": "2.68 log2 enrichment (interaction score)"}, {"measurement": "binding signal", "setting": "PUM1 PUF domain R1-RLM", "result": "3.34 log2 enrichment (interaction score)"}]}]}
